The supplement of paper PMC13380429

Tested on: Vero E6 infected with SARS-CoV-2
Experiment: inhibition of SARS-CoV-2 cytopathic effect; higher = more antiviral protection, active = above 15
Details: 48 h

Measured: inhibition of SARS-CoV-2 cytopathic effect

N[C@@H](C(=O)O)c1ccc(C(=O)O)c(C(=O)O)c1 (racemic)
inactive: 1 nM 2.59% | 8.33 nM 0.287% | 100 nM 1.6% | 833.33 nM -2.93% | 10000 nM -0.293%

Cc1cc(OI)c(C(C)C)cc1-c1cc(C(C)C)c(OI)cc1C [thymol-iodide]
inactive: 1 nM -1.11% | 8.33 nM -0.04% | 100 nM -0.16% | 833.33 nM 1.69% | 10000 nM -2.32%

CC(C)(C)C(=O)OCOC(=O)[C@@H]1N2C(=O)C[C@H]2S(=O)(=O)C1(C)C [sulbactam-pivoxil]
inactive: 1 nM -1.2% | 8.33 nM -4.28% | 100 nM -7.15% | 833.33 nM 5.91% | 10000 nM -2.18%

CN(C)C(=O)C(=O)c1cn(C)c2cc(Cl)c(C(=O)N3CCC(Cc4ccc(F)cc4)CC3)cc12
inactive: 1 nM 2.15% | 8.33 nM -1.11% | 100 nM -2.84% | 833.33 nM -2.05% | 10000 nM 6.33%

CCN(CC)Cc1ccc2cc(COC(=O)Nc3ccc(C(=O)NO)cc3)ccc2c1 [givinostat]
inactive: 1 nM -2.85% | 8.33 nM -0.88% | 100 nM -5.68% | 833.33 nM -19.8% | 10000 nM -29.6%

OCCN(CCO)c1nc(N2CCCCC2)c2nc(N(CCO)CCO)nc(N3CCCCC3)c2n1 [dipyridamole]
inactive: 1 nM -0.67% | 8.33 nM 1.83% | 100 nM 0.53% | 833.33 nM 0.2% | 10000 nM 4.52%

CC(=O)N1CCC(NC(=O)c2ccc(F)cc2)CC1
inactive: 1 nM -1.4% | 8.33 nM -1.44% | 100 nM 0.95% | 833.33 nM 0.58% | 10000 nM 0.98%

COc1nccc(-c2c(-c3ccc(F)cc3)ncn2[C@H]2CC[C@H](O)CC2)n1
inactive: 1 nM 5.42% | 8.33 nM 6.4% | 100 nM 3.88% | 833.33 nM 2.66% | 10000 nM 7.7%

Clc1cccc(Cl)c1CSc1nnc(-c2cnccn2)s1 [yoda-1]
inactive: 1 nM 1.9% | 8.33 nM 3.59% | 100 nM -0.57% | 833.33 nM 2.67% | 10000 nM 9.5%

COc1cc2c(cc1OC)[C@@H]1Cc3ccc(OC)c(OC)c3CN1CC2 [rotundine]
inactive: 1 nM -0.42% | 8.33 nM -2.68% | 100 nM -1.22% | 833.33 nM 4.97% | 10000 nM 3.54%

O=C(N/N=C/c1ccc([N+](=O)[O-])o1)c1cc([N+](=O)[O-])cc([N+](=O)[O-])c1O [nifursol]
inactive: 1 nM 0.19% | 8.33 nM 3.21% | 100 nM 2.56% | 833.33 nM 2.62% | 10000 nM 2.82%

COc1cc(OC)cc(C(=O)NNC(=O)Nc2cccc3ccccc23)c1
inactive: 1 nM 0.29% | 8.33 nM -2.09% | 100 nM -1.74% | 833.33 nM 2.71% | 10000 nM -1.92%

CSc1ccc(OCc2ncc([N+](=O)[O-])n2C)cc1 [fexinidazole]
inactive: 1 nM -1.82% | 8.33 nM -1.7% | 100 nM -1.88% | 833.33 nM -3.53% | 10000 nM -0.36%

CC[C@H](C)C(=O)O[C@H]1C[C@@H](C)C=C2C=C[C@H](C)[C@H](CC[C@@H]3C[C@@H](O)CC(=O)O3)[C@H]21 [lovastatin]
inactive: 1 nM -0.49% | 8.33 nM 4.16% | 100 nM 1.14% | 833.33 nM 1.16% | 10000 nM 0.82%

CC(C)C[C@H](NC(=O)CNC(=O)c1cc(Cl)ccc1Cl)B1OC(=O)C(CC(=O)O)(CC(=O)O)O1
active: 100 nM 21.2% | 833.33 nM 34.2% | 10000 nM 18.7%
inactive: 1 nM -0.89% | 8.33 nM 1.36%

CNC(=O)O[C@H]1COc2ccc(N3CCN(C4COC4)CC3)cc2[C@@H]1NC(=O)c1ccc(F)cc1
inactive: 1 nM 1.12% | 8.33 nM -0.75% | 100 nM -1.06% | 833.33 nM 0.34% | 10000 nM 1.4%

C[C@]12C/C(=C/O)C(=O)C[C@@H]1CC[C@@H]1[C@@H]2CC[C@@]2(C)[C@H]1CC[C@]2(C)O [Oxymetholone]
inactive: 1 nM 0.88% | 8.33 nM 0.02% | 100 nM 1.73% | 833.33 nM 0.45% | 10000 nM 1.57%

C[C@H](N)C(=O)O [L-alanine]
inactive: 1 nM 1.06% | 8.33 nM -0.48% | 100 nM 0.43% | 833.33 nM -0.48% | 10000 nM -4.52%

Cc1ccc(=O)n(-c2ccccc2)c1 [pirfenidone]
inactive: 1 nM 3.93% | 8.33 nM 6.69% | 100 nM 3.96% | 833.33 nM 3.47% | 10000 nM 5.58%

NC(=O)Nc1sc(-c2ccc(F)cc2)cc1C(N)=O
inactive: 1 nM 1.14% | 8.33 nM -0.06% | 100 nM -0.35% | 833.33 nM -3.05% | 10000 nM -0.22%

Cc1cc(N2CCN([C@@H]3CN[C@H](C(=O)N4CCSC4)C3)CC2)n(-c2ccccc2)n1 [teneligliptin]
inactive: 1 nM 0.52% | 8.33 nM 1.21% | 100 nM 1% | 833.33 nM 1.12% | 10000 nM -2.67%

CN1CCN(CC/C=C2/c3ccccc3Sc3ccc(S(=O)(=O)N(C)C)cc32)CC1 [thiothixene]
inactive: 1 nM -3.86% | 8.33 nM -3.67% | 100 nM -4.39% | 833.33 nM -3.71% | 10000 nM 14%

CCc1ccc(C2=CC(C)(C)Sc3ccc(C#Cc4ccc(C(=O)O)cc4)cc32)cc1
inactive: 1 nM 0.1% | 8.33 nM 2.14% | 100 nM 1.4% | 833.33 nM 1.53% | 10000 nM 3.68%

O=C(Cc1ccc(Cl)c(Cl)c1)N1CCCC[C@@H]1CN1CCCC1
inactive: 1 nM -0.96% | 8.33 nM 2.64% | 100 nM 1.57% | 833.33 nM -0.63% | 10000 nM -4.8%

CC(=O)NC[C@H]1CN(c2ccc(N3CCOCC3)c(F)c2)C(=O)O1 [linezolid]
inactive: 1 nM -5.81% | 8.33 nM 4.06% | 100 nM 2.87% | 833.33 nM -0.71% | 10000 nM 3.13%

COc1cc(F)c(C(C)C)cc1-c1ccc(C(F)(F)F)cc1CN1C(=O)O[C@H](c2cc(C(F)(F)F)cc(C(F)(F)F)c2)[C@@H]1C [anacetrapib]
inactive: 1 nM 0.72% | 8.33 nM 0.48% | 100 nM -1.02% | 833.33 nM -2.52% | 10000 nM 2.39%

NP(N)(=O)NC(=O)c1ccc(F)cc1 [flurofamide]
inactive: 1 nM 3.53% | 8.33 nM -1.42% | 100 nM -1.3% | 833.33 nM 0.9% | 10000 nM 5.62%

CC(=O)O[C@H]1C[C@H](O[C@H]2[C@@H](O)C[C@H](O[C@H]3[C@@H](O)C[C@H](O[C@H]4CC[C@@]5(C)[C@H](CC[C@@H]6[C@@H]5C[C@@H](O)[C@]5(C)[C@@H](C7=CC(=O)OC7)CC[C@]65O)C4)O[C@@H]3C)O[C@@H]2C)O[C@H](C)[C@H]1O[C@@H]1O[C@H](CO)[C@@H](O)[C@H](O)[C@H]1O [lanatoside-C]
inactive: 1 nM 0.4% | 8.33 nM -0.46% | 100 nM -8.78% | 833.33 nM -9.54% | 10000 nM -11.4%

C[C@@H]1CN([C@H]2CC[C@](C#N)(c3ccc(F)cc3)CC2)CC[C@]1(C(=O)O)c1ccccc1 [levocabastine]
inactive: 1 nM 1.53% | 8.33 nM 0.57% | 100 nM -0.86% | 833.33 nM 1.81% | 10000 nM -0.71%

C#C[C@]1(O)CC[C@H]2[C@@H]3CCC4=CC(=O)CCC4=C3C=C[C@@]21CC [gestrinone]
inactive: 1 nM 1.67% | 8.33 nM 0.8% | 100 nM 4.87% | 833.33 nM 3.58% | 10000 nM 5.58%

Oc1ccc(C2CNCCc3c2cc(O)c(O)c3Cl)cc1 (stereo not given) [fenoldopam]
inactive: 1 nM 5.49% | 8.33 nM 1.3% | 100 nM 4.35% | 833.33 nM 0.98% | 10000 nM -5.61%

CN1CCCCC1CCN1c2ccccc2Sc2ccc([S+](C)[O-])cc21 (stereo not given) [mesoridazine]
inactive: 1 nM -0.86% | 8.33 nM -1.76% | 100 nM -0.98% | 833.33 nM -3.35% | 10000 nM -3.76%

C=C(C)[C@@H]1CC[C@]2(C(=O)O)CC[C@]3(C)[C@H](CC[C@@H]4[C@@]5(C)CC[C@H](O)C(C)(C)[C@@H]5CC[C@]43C)[C@@H]12 [betulinic-acid]
inactive: 1 nM -1.47% | 8.33 nM -3.53% | 100 nM -2.01% | 833.33 nM 0.38% | 10000 nM 0.04%

CCCN1CCO[C@@H]2c3cc(O)ccc3OC[C@H]21
inactive: 1 nM -1.91% | 8.33 nM -3.42% | 100 nM 2.39% | 833.33 nM -0.35% | 10000 nM -2.98%

N#C[C@H](O[C@@H]1O[C@H](CO[C@@H]2O[C@H](CO)[C@@H](O)[C@H](O)[C@H]2O)[C@@H](O)[C@H](O)[C@H]1O)c1ccccc1 [amygdalin]
inactive: 1 nM 0.51% | 8.33 nM -1.9% | 100 nM 0.79% | 833.33 nM -1.12% | 10000 nM 0.27%

COc1cc(C(=O)NC2CCCNC2)cc(OC)c1OC (stereo not given) [troxipide]
inactive: 1 nM 0.11% | 8.33 nM -0.47% | 100 nM 1.46% | 833.33 nM -0.19% | 10000 nM 2.03%

Cc1ccc(-n2sc(=O)n(Cc3ccc(F)cc3)c2=O)cc1
inactive: 1 nM 1.81% | 8.33 nM -0.78% | 100 nM 0.17% | 833.33 nM -0.22% | 10000 nM -3.39%

NS(=O)(=O)c1ccc(-n2nc(C(F)(F)F)cc2-c2ccc(Cl)cc2)cc1
inactive: 1 nM 1.27% | 8.33 nM 3.82% | 100 nM -2.22% | 833.33 nM -0.43% | 10000 nM -0.38%
